Test results: the supplement of paper PMC10849652
Targets with a hit are over-represented here; the source holds about 8,800 in all. About 0.5% of all pairs of compound and target were hits.

How the values were obtained:
Test in all cases: log2 fold change, soluble protein after heating vs DMSO (PISA); higher = thermal stabilisation; K562 lysate, 10 uM; active = over 0.2 and 3.5 SD of the protein, either way, in both replicates (recomputed)
[1] = compound: C1=CC=C(C=C1)[C@H](COC2=CC3=C(C=C2)NC(=O)N3)NC(=O)C4=CC=CN(C4=O)CC5=CC(=C(C=C5)F)F
Outline: (§1)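 Log-two fold change in thermal stability relative to solvent controls is reported from duplicates. For each sample, crude K562 extract from dounce-homogenised pellets in PBS pH 7.4 with 1 mM MgCl2, at 1 mg/mL protein, was treated with 10 μM compound for 30 min. Aliquots heated for 3 min across 48°C-58°C were pooled, brought to 0.5% NP-40 at 4°C and cleared at 21,000xg for 90 min. The supernatant was quantified by TMTpro 16plex LC-MS/MS with channel sums equalised.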

[2] = compound: CC1=C(SC2=C1C(=N[C@H](C3=NN=C(N32)C)CC(=O)N)C4=CC=C(C=C4)Cl)C
Outline: as §1

[3] = compound: CC1=C2C(=CC=C1)N=C(N(C2=O)C3=CC=CC=C3C)CN4C=NC5=C(N=CN=C54)N
Outline: as §1

[4] = compound: Cc1sc2c(c1C)C(c1ccc(Cl)cc1)=N[C@@H](CC(=O)OC(C)(C)C)c1nnc(C)n1-2
Outline: as §1

[5] = compound: c1ccc([C@@H]2C[C@H]2NC2CCNCC2)cc1
Outline: as §1

Measured: log2 fold change

KLC1 isoform 10 (UniProt Q07866)
inactive: [1] -0.094 | [2] -0.063

MAP2K4 isoform 2 (UniProt P45985)
UniProt P45985, sequence (P45985 whole entry, looked up): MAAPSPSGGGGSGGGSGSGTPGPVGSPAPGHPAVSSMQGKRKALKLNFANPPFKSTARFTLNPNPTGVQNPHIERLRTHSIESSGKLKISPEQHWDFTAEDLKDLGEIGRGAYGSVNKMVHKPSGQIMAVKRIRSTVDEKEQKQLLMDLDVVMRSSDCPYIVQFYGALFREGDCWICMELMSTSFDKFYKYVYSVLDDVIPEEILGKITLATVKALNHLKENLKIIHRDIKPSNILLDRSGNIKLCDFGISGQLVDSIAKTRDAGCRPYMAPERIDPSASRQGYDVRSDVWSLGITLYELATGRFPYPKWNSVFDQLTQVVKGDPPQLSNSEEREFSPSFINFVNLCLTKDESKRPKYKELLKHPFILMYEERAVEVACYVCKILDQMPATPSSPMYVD
inactive: [1] -0.018 | [2] 0.005 | [3] -0.065 | [4] -0.013 | [5] 0.188

LYSMD3 (UniProt Q7Z3D4)
UniProt Q7Z3D4, sequence (Q7Z3D4 whole entry, looked up): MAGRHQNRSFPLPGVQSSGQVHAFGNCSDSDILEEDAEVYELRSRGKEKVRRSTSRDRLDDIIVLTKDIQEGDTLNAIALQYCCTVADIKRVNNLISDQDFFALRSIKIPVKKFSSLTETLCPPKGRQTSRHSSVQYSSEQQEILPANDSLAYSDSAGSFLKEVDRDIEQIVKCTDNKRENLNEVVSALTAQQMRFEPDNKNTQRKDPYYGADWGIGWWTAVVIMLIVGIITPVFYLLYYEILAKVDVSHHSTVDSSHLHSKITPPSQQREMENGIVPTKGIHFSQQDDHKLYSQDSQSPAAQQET
inactive: [1] 0.031 | [2] 0.063 | [3] 0.062 | [4] -0.096 | [5] -0.084

MAPK14 (UniProt Q16539)
inactive: [1] 0.007 | [2] 0.024 | [3] 0.034 | [4] -0.04 | [5] -0.015

MAP2K7 isoform 4 (UniProt O14733)
inactive: [1] -0.072 | [2] -0.261 | [3] -0.038 | [4] 0.066 | [5] 0.079

MICU1 isoform 3 (UniProt Q9BPX6)
inactive: [1] -0.018 | [2] 0.027 | [3] -0.035 | [4] -0.043 | [5] 0.196

KLHL12 isoform 2 (UniProt Q53G59)
UniProt Q53G59, sequence (Q53G59 whole entry, looked up): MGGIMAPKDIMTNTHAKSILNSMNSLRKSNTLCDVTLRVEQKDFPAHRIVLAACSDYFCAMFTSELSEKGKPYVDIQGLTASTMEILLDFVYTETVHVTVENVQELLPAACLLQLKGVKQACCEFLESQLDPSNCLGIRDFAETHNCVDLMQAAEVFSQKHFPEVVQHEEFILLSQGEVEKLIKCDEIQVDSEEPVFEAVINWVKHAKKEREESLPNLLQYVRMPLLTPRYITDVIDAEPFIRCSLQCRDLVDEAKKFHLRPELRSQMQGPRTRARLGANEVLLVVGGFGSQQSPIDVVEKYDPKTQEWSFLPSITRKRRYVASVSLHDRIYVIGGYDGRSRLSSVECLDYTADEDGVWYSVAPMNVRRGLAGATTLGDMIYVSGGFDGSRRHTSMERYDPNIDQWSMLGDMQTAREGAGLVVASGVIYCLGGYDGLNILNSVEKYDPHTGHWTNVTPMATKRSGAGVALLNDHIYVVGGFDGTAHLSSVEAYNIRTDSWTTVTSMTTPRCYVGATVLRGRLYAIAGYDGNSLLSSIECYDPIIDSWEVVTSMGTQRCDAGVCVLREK
inactive: [1] 0.152 | [2] -0.049 | [3] -0.013 | [4] 0.161

MAP4K4 isoform 3 (UniProt O95819)
inactive: [1] 0.022 | [2] 0.029 | [3] 0.015 | [4] -0.021 | [5] 0.083

LPCAT1 (UniProt Q8NF37)
inactive: [1] -0.071 | [2] 0.056 | [3] 0.066 | [4] 0 | [5] -0.115

MAP2K1 (UniProt Q02750)
inactive: [1] -0.012 | [2] 0.016 | [3] -0.047 | [4] -0.048 | [5] 0.081

LLGL1 (UniProt Q15334)
inactive: [1] 0.038 | [2] 0.052 | [3] 0.024 | [4] -0.056 | [5] 0.074

MGST1 (UniProt P10620)
inactive: [1] -0.08 | [2] 0.005 | [3] 0 | [4] -0.056 | [5] 0.022

MAP4K5 (UniProt Q9Y4K4)
inactive: [1] 0.069 | [2] 0.063 | [3] -0.079 | [4] -0.022 | [5] -0.1

MOCS1 isoform 8 (UniProt Q9NZB8)
inactive: [1] -0.061 | [2] -0.044 | [3] 0.058 | [4] -0.017 | [5] 0.067

LSG1 (UniProt Q9H089)
inactive: [1] 0.068 | [2] 0.038 | [3] 0.084 | [4] -0.028 | [5] -0.044

MAP4 isoform 5 (UniProt P27816)
inactive: [1] -0.065 | [2] 0.099 | [3] 0.163 | [4] 0.181

MAP2K3 isoform 3 (UniProt P46734)
inactive: [1] 0.035 | [2] -0.021 | [3] -0.024 | [4] 0.043 | [5] -0.006

KRIT1 (UniProt O00522)
UniProt O00522, sequence (O00522 whole entry, looked up): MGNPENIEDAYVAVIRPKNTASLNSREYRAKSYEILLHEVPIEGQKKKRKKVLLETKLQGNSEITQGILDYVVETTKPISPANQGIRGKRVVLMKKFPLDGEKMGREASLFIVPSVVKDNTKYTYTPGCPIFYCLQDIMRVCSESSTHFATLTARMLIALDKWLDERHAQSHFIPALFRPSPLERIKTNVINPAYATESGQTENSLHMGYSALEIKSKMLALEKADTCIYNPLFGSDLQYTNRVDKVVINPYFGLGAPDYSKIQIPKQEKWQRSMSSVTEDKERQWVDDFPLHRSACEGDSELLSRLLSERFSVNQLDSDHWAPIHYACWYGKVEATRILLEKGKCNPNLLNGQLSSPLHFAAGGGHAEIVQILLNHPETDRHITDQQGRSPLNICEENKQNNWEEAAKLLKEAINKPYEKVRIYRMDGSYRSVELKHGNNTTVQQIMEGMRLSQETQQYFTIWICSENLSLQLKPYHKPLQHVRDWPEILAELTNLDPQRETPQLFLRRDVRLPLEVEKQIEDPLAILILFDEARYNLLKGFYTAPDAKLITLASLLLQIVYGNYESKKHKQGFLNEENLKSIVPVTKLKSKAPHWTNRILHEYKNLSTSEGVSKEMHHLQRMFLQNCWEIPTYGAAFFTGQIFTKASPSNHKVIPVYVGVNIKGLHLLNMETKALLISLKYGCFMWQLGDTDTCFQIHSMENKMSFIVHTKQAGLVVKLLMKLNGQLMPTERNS
inactive: [1] -0.026 | [2] -0.041 | [3] 0.099 | [4] -0.082

KIF2C (UniProt Q99661)
inactive: [1] -0.022 | [2] -0.023 | [3] -0.009 | [4] 0.052 | [5] 0.032

MAPKAPK2 (UniProt P49137)
inactive: [1] 0.043 | [2] 0.008 | [3] -0.053 | [4] 0.004 | [5] -0.051

MRPL35 (UniProt Q9NZE8)
inactive: [1] -0.028 | [2] -0.002 | [3] 0.331 | [4] -0.04 | [5] 0

MPP1 (UniProt Q00013)
inactive: [1] -0.01 | [2] 0.006 | [3] 0.024 | [4] 0.016 | [5] 0.044

KIF4A (UniProt O95239)
inactive: [1] -0.042 | [2] 0.012 | [3] 0.035 | [4] 0.06 | [5] 0.005

MAPK9 (UniProt P45984)
UniProt P45984, sequence (P45984 whole entry, looked up): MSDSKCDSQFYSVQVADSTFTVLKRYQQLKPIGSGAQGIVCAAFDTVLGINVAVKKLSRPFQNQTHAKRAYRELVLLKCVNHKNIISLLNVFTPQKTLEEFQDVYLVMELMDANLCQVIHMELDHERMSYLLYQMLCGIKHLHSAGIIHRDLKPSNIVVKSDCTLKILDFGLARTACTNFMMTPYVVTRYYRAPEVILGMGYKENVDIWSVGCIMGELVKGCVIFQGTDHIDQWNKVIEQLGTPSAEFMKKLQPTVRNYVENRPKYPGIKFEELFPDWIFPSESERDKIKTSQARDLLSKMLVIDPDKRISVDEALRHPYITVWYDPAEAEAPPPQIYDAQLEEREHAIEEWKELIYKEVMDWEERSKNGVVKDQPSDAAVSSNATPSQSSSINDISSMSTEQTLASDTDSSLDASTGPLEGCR
inactive: [1] -0.021 | [2] 0.013 | [3] 0.045 | [4] -0.071 | [5] 0.033

LTN1 isoform 3 (UniProt O94822)
inactive: [1] -0.059 | [2] 0 | [3] 0.027 | [4] -0.025 | [5] 0.04

LZTS1 (UniProt Q9Y250)
inactive: [1] -0.082 | [2] 0.049 | [3] 0.065 | [4] -0.628 | [5] 0.324

MED10 (UniProt Q9BTT4)
inactive: [1] 0.038 | [2] -0.033 | [3] -0.04 | [4] 0.015 | [5] -0.009

MAD2L1BP isoform 3 (UniProt Q15013)
UniProt Q15013, sequence (Q15013 whole entry, looked up): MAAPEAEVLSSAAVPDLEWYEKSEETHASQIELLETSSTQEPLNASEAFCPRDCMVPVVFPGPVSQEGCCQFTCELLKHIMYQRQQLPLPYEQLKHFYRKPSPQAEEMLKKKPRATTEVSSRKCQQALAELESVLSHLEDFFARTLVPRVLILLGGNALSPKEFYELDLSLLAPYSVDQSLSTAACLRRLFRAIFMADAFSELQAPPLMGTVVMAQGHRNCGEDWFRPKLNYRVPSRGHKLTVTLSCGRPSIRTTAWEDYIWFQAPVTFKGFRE
inactive: [1] 0.003 | [2] 0.005 | [3] -0.013 | [4] -0.01 | [5] -0.006

MFF isoform 2 (UniProt Q9GZY8)
inactive: [1] 0.044 | [2] -0.029 | [3] -0.009 | [4] -0.049 | [5] -0.125

KRI1 (UniProt Q8N9T8)
inactive: [1] 0.053 | [2] 0.043 | [3] 0.027 | [4] -0.048 | [5] -0.039

MED13L (UniProt Q71F56)
inactive: [1] -0.034 | [2] 0.029 | [3] 0.028 | [4] -0.095 | [5] 0.014

MAP7D3 (UniProt Q8IWC1)
inactive: [1] 0.056 | [2] 0.057 | [3] -0.091 | [4] 0.015 | [5] -0.05

MAPKAPK5 (UniProt Q8IW41)
inactive: [1] 0.034 | [2] 0.027 | [3] 0.014 | [4] 0.013 | [5] 0.01

MCMBP (UniProt Q9BTE3)
UniProt Q9BTE3, sequence (Q9BTE3 whole entry, looked up): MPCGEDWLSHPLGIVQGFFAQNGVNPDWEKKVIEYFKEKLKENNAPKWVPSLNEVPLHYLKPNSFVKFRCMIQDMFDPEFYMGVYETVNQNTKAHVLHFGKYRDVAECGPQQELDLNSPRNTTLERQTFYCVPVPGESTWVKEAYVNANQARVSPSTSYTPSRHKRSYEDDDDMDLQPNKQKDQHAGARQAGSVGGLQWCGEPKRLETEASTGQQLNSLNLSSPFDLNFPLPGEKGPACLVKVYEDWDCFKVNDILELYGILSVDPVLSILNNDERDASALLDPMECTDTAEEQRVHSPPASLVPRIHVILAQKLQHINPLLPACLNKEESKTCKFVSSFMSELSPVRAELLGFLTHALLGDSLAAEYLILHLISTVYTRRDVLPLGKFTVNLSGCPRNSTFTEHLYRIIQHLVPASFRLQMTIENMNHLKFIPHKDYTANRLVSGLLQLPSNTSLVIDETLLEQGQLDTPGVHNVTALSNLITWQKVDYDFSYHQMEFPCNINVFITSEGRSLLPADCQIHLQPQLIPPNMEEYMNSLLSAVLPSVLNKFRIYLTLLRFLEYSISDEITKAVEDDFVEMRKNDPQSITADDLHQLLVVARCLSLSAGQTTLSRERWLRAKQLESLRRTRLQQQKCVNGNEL
inactive: [1] -0.016 | [2] 0.035 | [3] 0.019 | [4] -0.013 | [5] 0.057

MRPL15 (UniProt Q9P015)
inactive: [1] -0.016 | [2] 0.04 | [3] 0.003 | [4] 0.04 | [5] -0.212

MINDY1 isoform 3 (UniProt Q8N5J2)
inactive: [1] 0.017 | [2] 0.061 | [3] -0.003 | [4] 0.028

MAST4 (UniProt O15021)
inactive: [1] 0.007 | [2] -0.019 | [3] -0.037 | [4] 0.023 | [5] 0

MLST8 (UniProt Q9BVC4)
inactive: [1] -0.038 | [2] 0.037 | [3] -0.051 | [4] 0.001 | [5] 0.011

MCMBP isoform 2 (UniProt Q9BTE3)
inactive: [1] 0.045 | [2] 0.02 | [3] 0.007 | [4] 0.018

LRRC40 (UniProt Q9H9A6)
inactive: [1] 0.001 | [2] 0.003 | [3] 0.003 | [4] 0.012 | [5] 0.034

KIF2A isoform 4 (UniProt O00139)
inactive: [1] 0.006 | [2] -0.012 | [3] 0.015 | [4] 0.012 | [5] 0.04

MECR (UniProt Q9BV79)
UniProt Q9BV79, sequence (Q9BV79 whole entry, looked up): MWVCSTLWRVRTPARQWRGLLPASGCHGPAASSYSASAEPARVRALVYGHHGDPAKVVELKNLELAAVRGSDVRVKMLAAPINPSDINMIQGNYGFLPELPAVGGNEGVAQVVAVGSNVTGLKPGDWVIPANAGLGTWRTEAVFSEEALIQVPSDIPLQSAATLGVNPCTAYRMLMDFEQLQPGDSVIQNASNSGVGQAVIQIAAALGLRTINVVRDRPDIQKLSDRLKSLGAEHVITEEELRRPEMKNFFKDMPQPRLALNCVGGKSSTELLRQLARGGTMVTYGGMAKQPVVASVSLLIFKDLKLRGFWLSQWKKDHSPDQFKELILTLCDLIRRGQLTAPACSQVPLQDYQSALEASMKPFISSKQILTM
inactive: [1] -0.001 | [2] 0.013 | [3] 0.047 | [4] -0.048 | [5] 0.005

LDAH isoform 2 (UniProt Q9H6V9)
inactive: [1] -0.119 | [2] 0.018 | [3] 0.001 | [4] 0.075 | [5] -0.002

MCCC1 (UniProt Q96RQ3)
UniProt Q96RQ3, sequence (Q96RQ3 whole entry, looked up): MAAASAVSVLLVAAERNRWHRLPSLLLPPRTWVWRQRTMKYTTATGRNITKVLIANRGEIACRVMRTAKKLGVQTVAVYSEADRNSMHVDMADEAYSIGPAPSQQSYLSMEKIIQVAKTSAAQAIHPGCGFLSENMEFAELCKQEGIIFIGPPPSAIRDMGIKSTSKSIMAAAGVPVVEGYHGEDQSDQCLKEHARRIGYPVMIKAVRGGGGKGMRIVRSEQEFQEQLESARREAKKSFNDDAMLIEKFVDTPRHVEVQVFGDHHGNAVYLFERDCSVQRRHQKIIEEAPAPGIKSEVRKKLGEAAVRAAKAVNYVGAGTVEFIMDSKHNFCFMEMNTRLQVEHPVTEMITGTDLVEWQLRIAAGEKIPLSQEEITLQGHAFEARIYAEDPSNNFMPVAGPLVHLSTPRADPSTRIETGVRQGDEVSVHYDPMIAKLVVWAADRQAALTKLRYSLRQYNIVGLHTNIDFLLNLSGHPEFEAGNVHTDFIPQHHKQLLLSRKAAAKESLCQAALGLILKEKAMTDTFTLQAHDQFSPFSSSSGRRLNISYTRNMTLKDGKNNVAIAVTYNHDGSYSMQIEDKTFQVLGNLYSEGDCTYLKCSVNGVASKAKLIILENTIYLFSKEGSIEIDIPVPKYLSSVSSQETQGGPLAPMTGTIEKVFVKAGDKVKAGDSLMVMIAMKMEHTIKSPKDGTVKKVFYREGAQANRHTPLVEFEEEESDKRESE
inactive: [1] -0.063 | [2] 0.015 | [3] 0.046 | [4] 0.002 | [5] 0.059

MGST3 (UniProt O14880)
inactive: [1] 0.003 | [2] -0.033 | [3] -0.008 | [4] -0.072 | [5] 0.056

MAP3K4 (UniProt Q9Y6R4)
inactive: [1] 0.012 | [2] -0.079 | [3] -0.001 | [4] -0.03 | [5] -0.008

MICB, A0A140T979
inactive: [1] 0.028 | [2] -0.012 | [3] -0.003 | [4] 0.026 | [5] 0.019

MAP2K5 (UniProt Q13163)
UniProt Q13163, sequence (Q13163 whole entry, looked up): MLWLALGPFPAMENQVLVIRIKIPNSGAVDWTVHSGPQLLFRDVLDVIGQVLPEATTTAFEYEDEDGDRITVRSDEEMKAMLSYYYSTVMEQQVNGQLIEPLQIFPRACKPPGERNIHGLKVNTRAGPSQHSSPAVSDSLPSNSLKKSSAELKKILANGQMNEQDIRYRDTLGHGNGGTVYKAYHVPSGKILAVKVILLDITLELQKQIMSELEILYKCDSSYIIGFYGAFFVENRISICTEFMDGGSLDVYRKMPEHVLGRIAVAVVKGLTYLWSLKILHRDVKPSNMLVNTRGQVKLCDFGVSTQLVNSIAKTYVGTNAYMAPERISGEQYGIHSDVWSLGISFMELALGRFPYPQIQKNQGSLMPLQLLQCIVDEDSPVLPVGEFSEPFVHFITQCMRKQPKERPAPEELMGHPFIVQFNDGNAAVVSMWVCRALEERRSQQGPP
inactive: [1] -0.046 | [2] 0.155 | [3] -0.045 | [4] -0.407 | [5] -0.02

MMS19 isoform 8 (UniProt Q96T76)
inactive: [1] -0.024 | [2] 0.001 | [3] 0.032 | [4] -0.005 | [5] 0.018

MARK2 (UniProt E9PC69)
inactive: [1] 0.003 | [2] -0.004 | [3] 0.071 | [4] -0.043 | [5] 0.035

LUC7L (UniProt Q9NQ29)
inactive: [1] 0.011 | [2] 0.013 | [3] 0.006 | [4] 0.003 | [5] 0.055

MINK1 (UniProt Q8N4C8)
inactive: [1] 0.069 | [2] 0.092 | [3] -0.149 | [4] -0.066 | [5] 0.086

MMS22L (UniProt Q6ZRQ5)
inactive: [1] -0.062 | [2] -0.027 | [3] -0.038 | [4] 0.07 | [5] 0.11
